Measurements: PubChem BioAssay (NCI)
About 83,000 compounds went through this panel and 20% of them were active in at least one assay; those are over-represented in the sample as a whole.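 Values shown are percent growth following 48 h exposure of cells in 96-well plates to a single concentration of compound; below 10 was considered active.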 Calls of active or inactive are those of the source.

Tests used:
Assay in all cases: NCI-60 one-dose screen, 48 h (100 = growth as untreated, 0 = no growth, -100 = all killed)
Details in all cases: 10 µM unless noted
SR leukemia = test system: SR leukemia
RPMI-8226 leukemia = test system: RPMI-8226 leukemia
OVCAR-8 ovarian = test system: OVCAR-8 ovarian
OVCAR-5 ovarian = test system: OVCAR-5 ovarian
OVCAR-4 ovarian = test system: OVCAR-4 ovarian
SK-OV-3 ovarian = test system: SK-OV-3 ovarian
IGROV1 ovarian = test system: IGROV1 ovarian
OVCAR-3 ovarian = test system: OVCAR-3 ovarian
HS 578T breast = test system: HS 578T breast
NCI/ADR-RES ovarian = test system: NCI/ADR-RES ovarian
BT-549 breast = test system: BT-549 breast
SW-620 colon = test system: SW-620 colon
MCF7 breast = test system: MCF7 breast
HCT-116 colon = test system: HCT-116 colon
HCC-2998 colon = test system: HCC-2998 colon
KM12 colon = test system: KM12 colon
MDA-MB-435 melanoma = test system: MDA-MB-435 melanoma
T-47D breast = test system: T-47D breast

Measured: growth

Oc1ccc(N=Cc2ccccc2)cc1
inactive: SR leukemia 30.9% | RPMI-8226 leukemia 55.4% | OVCAR-8 ovarian 86.8% | OVCAR-5 ovarian 104% | OVCAR-4 ovarian 79.7% | SK-OV-3 ovarian 119% | IGROV1 ovarian 97.1% | HS 578T breast 103% | NCI/ADR-RES ovarian 101% | BT-549 breast 70.7% | SW-620 colon 99.9% | MCF7 breast 84.8% | HCT-116 colon 60.8% | HCC-2998 colon 100% | KM12 colon 91.3%
active: OVCAR-3 ovarian 7.09%

COc1ccc(/C=C2\Oc3cc(OCCN4CCCC4)ccc3C2=O)c(OC)c1
inactive: SR leukemia 19.6% | RPMI-8226 leukemia 33.9% | OVCAR-8 ovarian 96.2% | OVCAR-5 ovarian 90.3% | OVCAR-4 ovarian 97.6% | SK-OV-3 ovarian 110% | IGROV1 ovarian 99.3% | OVCAR-3 ovarian 93.8% | HS 578T breast 98.5% | NCI/ADR-RES ovarian 91.9% | MDA-MB-435 melanoma 94.3% | MCF7 breast 85.1% | HCT-116 colon 41.3% | HCC-2998 colon 98.2% | KM12 colon 74.3%

NC(=O)NC(=O)/C=C/C(=O)OCCCl
inactive: SR leukemia 96.8% | RPMI-8226 leukemia 93.3% | OVCAR-8 ovarian 90.7% | OVCAR-5 ovarian 96.9% | OVCAR-4 ovarian 107% | SK-OV-3 ovarian 105% | IGROV1 ovarian 109% | OVCAR-3 ovarian 106% | NCI/ADR-RES ovarian 109% | T-47D breast 69% | BT-549 breast 106% | MDA-MB-435 melanoma 101% | SW-620 colon 102% | MCF7 breast 92.2% | HCT-116 colon 104% | HCC-2998 colon 99.8% | KM12 colon 110%

O=C(O)c1ccc(-n2c(=O)c3ccccc3c3ccccc3c2=O)cc1
inactive: SR leukemia 87.6% | RPMI-8226 leukemia 103% | OVCAR-8 ovarian 111% | OVCAR-5 ovarian 99.6% | OVCAR-4 ovarian 119% | SK-OV-3 ovarian 101% | IGROV1 ovarian 116% | OVCAR-3 ovarian 111% | NCI/ADR-RES ovarian 112% | T-47D breast 92.8% | SW-620 colon 110% | MCF7 breast 96.3% | HCT-116 colon 104% | HCC-2998 colon 110% | KM12 colon 104%

CC[C@H](C)[C@@H]1NC(=O)[C@H]([C@@H](C)O)NC(=O)C(Cc2ccccc2)NC(=O)[C@@H]2CCCN2C(=O)C(C(C)C)NC(=O)C(Cc2ccccc2)NC(=O)CNC(=O)[C@@H]2CCCN2C1=O (stereo partly specified)
inactive: SR leukemia 20.1% | OVCAR-8 ovarian 68.3% | OVCAR-5 ovarian 89.9% | OVCAR-4 ovarian 60% | SK-OV-3 ovarian 78.4% | IGROV1 ovarian 63.6% | OVCAR-3 ovarian 57.6% | HS 578T breast 59.2% | NCI/ADR-RES ovarian 64.5% | MDA-MB-435 melanoma 74% | SW-620 colon 68.3% | MCF7 breast 67.4% | HCT-116 colon 18.8% | HCC-2998 colon 88.2% | KM12 colon 59.2%
active: RPMI-8226 leukemia 7.56%

COc1ccc(-n2cnc3c(sc4ncc(Cl)cc43)c2=O)cc1
inactive: SR leukemia 71.2% | RPMI-8226 leukemia 48.2% | OVCAR-8 ovarian 87.9% | OVCAR-5 ovarian 98.6% | OVCAR-4 ovarian 101% | SK-OV-3 ovarian 84.8% | IGROV1 ovarian 65.7% | OVCAR-3 ovarian 53.8% | T-47D breast 86.1% | BT-549 breast 94.9% | MDA-MB-435 melanoma 77.4% | SW-620 colon 98.3% | MCF7 breast 101% | HCT-116 colon 54.5% | HCC-2998 colon 116% | KM12 colon 55.1%

CCN1C(=O)N(CC)C2Nn3c(s/c(=C\c4cccc(F)c4)c3=O)=NC21 (stereo unspecified)
active: MDA-MB-435 melanoma 5.47%
inactive: SR leukemia 36.2% | RPMI-8226 leukemia 90.7% | OVCAR-8 ovarian 77.4% | OVCAR-5 ovarian 86.8% | OVCAR-4 ovarian 67.5% | SK-OV-3 ovarian 102% | IGROV1 ovarian 84.8% | OVCAR-3 ovarian 43% | HS 578T breast 75.5% | NCI/ADR-RES ovarian 30.6% | SW-620 colon 57.4% | MCF7 breast 54.7% | HCT-116 colon 45.4% | HCC-2998 colon 98.7% | KM12 colon 49.1%

CCCCCCCCCCCCCCCCC(Br)C(=O)O (stereo unspecified)
inactive: SR leukemia 105% | RPMI-8226 leukemia 84.6% | OVCAR-8 ovarian 103% | OVCAR-5 ovarian 99.3% | OVCAR-4 ovarian 97.8% | SK-OV-3 ovarian 118% | IGROV1 ovarian 125% | OVCAR-3 ovarian 100% | NCI/ADR-RES ovarian 110% | T-47D breast 86.7% | BT-549 breast 122% | MDA-MB-435 melanoma 98.4% | SW-620 colon 116% | MCF7 breast 92.9% | HCT-116 colon 105% | HCC-2998 colon 102% | KM12 colon 111%

c1ccc(CCn2nnc3c(Nc4ccc(N5CCOCC5)cc4)ncnc32)cc1
inactive: SR leukemia 36% | RPMI-8226 leukemia 68.2% | OVCAR-8 ovarian 86.2% | OVCAR-5 ovarian 88.1% | OVCAR-4 ovarian 89.3% | SK-OV-3 ovarian 93.1% | IGROV1 ovarian 95.3% | OVCAR-3 ovarian 85.9% | HS 578T breast 97.3% | NCI/ADR-RES ovarian 78.8% | MDA-MB-435 melanoma 23.8% | SW-620 colon 62.8% | MCF7 breast 89.1% | HCT-116 colon 54% | HCC-2998 colon 105% | KM12 colon 53.2%

CCn1cc(C(=O)O)c(=O)c2cc(F)c(N3CCN(S(=O)(=O)c4c(C)cc(C)cc4C)CC3)cc21
inactive: SR leukemia 64.7% | RPMI-8226 leukemia 64.1% | OVCAR-8 ovarian 81.5% | OVCAR-5 ovarian 88.6% | OVCAR-4 ovarian 91.4% | SK-OV-3 ovarian 101% | IGROV1 ovarian 79.4% | OVCAR-3 ovarian 89.2% | NCI/ADR-RES ovarian 84.8% | T-47D breast 74.1% | BT-549 breast 73.7% | MDA-MB-435 melanoma 89.1% | MCF7 breast 93.7% | HCT-116 colon 79.2% | HCC-2998 colon 82.5% | KM12 colon 87.2%

O=S(=O)(c1ccccc1)n1ccc(-c2ccc3c(c2)CCO3)n1
inactive: SR leukemia 73.3% | RPMI-8226 leukemia 62.4% | OVCAR-8 ovarian 84% | OVCAR-5 ovarian 103% | OVCAR-4 ovarian 70.1% | SK-OV-3 ovarian 104% | IGROV1 ovarian 75.7% | HS 578T breast 102% | NCI/ADR-RES ovarian 76% | T-47D breast 68.8% | BT-549 breast 96% | MDA-MB-435 melanoma 104% | SW-620 colon 93.6% | MCF7 breast 83.2% | HCT-116 colon 89.1% | HCC-2998 colon 90.8% | KM12 colon 91.9%

COc1ccc(NC(=O)CSc2nc3ccccc3c(=O)n2-c2ccccc2C(F)(F)F)c(OC)c1OC
inactive: SR leukemia 103% | RPMI-8226 leukemia 93.1% | OVCAR-8 ovarian 98% | OVCAR-5 ovarian 97.5% | OVCAR-4 ovarian 97.3% | SK-OV-3 ovarian 89.4% | IGROV1 ovarian 127% | OVCAR-3 ovarian 104% | NCI/ADR-RES ovarian 102% | T-47D breast 95.1% | BT-549 breast 99.8% | MDA-MB-435 melanoma 107% | SW-620 colon 95.3% | MCF7 breast 97.8% | HCT-116 colon 98.3% | HCC-2998 colon 118% | KM12 colon 101%

COc1cc2nc(N3CCC[C@@H](NC4=CC(=O)c5ccccc5C4=O)C3)nc(N)c2cc1OC
inactive: OVCAR-5 ovarian 110% | OVCAR-4 ovarian 81.5% | SK-OV-3 ovarian 112% | NCI/ADR-RES ovarian 99% | BT-549 breast 118% | HCC-2998 colon 106%
active: SR leukemia -11.3% | RPMI-8226 leukemia -44.1% | OVCAR-8 ovarian -41.2% | IGROV1 ovarian -82.3% | OVCAR-3 ovarian -69.5% | T-47D breast -40.9% | SW-620 colon -60.6% | MCF7 breast -63.3% | HCT-116 colon -83.6% | KM12 colon -35.2%

CCN(CC)P(=O)(N(CC)CC)N(CCCSC/C=C(\C)CC/C=C(\C)CCC=C(C)C)CCCN1CCN(C)CC1
inactive: SR leukemia 22.9% | RPMI-8226 leukemia 94.6% | OVCAR-8 ovarian 97.1% | OVCAR-5 ovarian 103% | OVCAR-4 ovarian 92.5% | SK-OV-3 ovarian 103% | IGROV1 ovarian 110% | OVCAR-3 ovarian 104% | NCI/ADR-RES ovarian 106% | T-47D breast 88.9% | BT-549 breast 102% | MDA-MB-435 melanoma 100% | SW-620 colon 101% | MCF7 breast 97.6% | HCT-116 colon 97.1% | HCC-2998 colon 104% | KM12 colon 108%

COc1cc(NCCCN=C(N)NC(N)=NC(C)C)c2ncccc2c1
inactive: SR leukemia 75.2% | RPMI-8226 leukemia 52.5% | OVCAR-8 ovarian 88.5% | OVCAR-5 ovarian 57.6% | OVCAR-4 ovarian 11.3% | SK-OV-3 ovarian 93.7% | NCI/ADR-RES ovarian 98.8% | BT-549 breast 65.1% | MDA-MB-435 melanoma 96.9% | SW-620 colon 86.6% | HCT-116 colon 17.3% | HCC-2998 colon 55.8% | KM12 colon 30.6%
active: IGROV1 ovarian -12.8% | OVCAR-3 ovarian 8.99% | T-47D breast -2.75% | MCF7 breast -52.9%

CN(C)C/C=C/C(=O)Nc1cc2c(Nc3cccc(Cl)c3F)ncnc2cc1OCCOC(F)F
active: SK-OV-3 ovarian -0.955% | IGROV1 ovarian -21.7% | T-47D breast -4.28%
inactive: SR leukemia 51.6% | RPMI-8226 leukemia 58.6% | OVCAR-8 ovarian 34.7% | OVCAR-5 ovarian 29.7% | OVCAR-4 ovarian 27.9% | HS 578T breast 11.2% | NCI/ADR-RES ovarian 32.9% | BT-549 breast 41% | MDA-MB-435 melanoma 15.4% | SW-620 colon 31% | MCF7 breast 35.1% | HCT-116 colon 25.7% | HCC-2998 colon 68.3% | KM12 colon 80.7%

Cc1cc(Nc2nc(-c3ccncc3)nc3ccccc23)n[nH]1
inactive: SR leukemia 18.3% | RPMI-8226 leukemia 91.6% | OVCAR-8 ovarian 101% | OVCAR-5 ovarian 87.1% | OVCAR-4 ovarian 52.4% | SK-OV-3 ovarian 22.8% | IGROV1 ovarian 16.3% | HS 578T breast 22.6% | NCI/ADR-RES ovarian 86.4% | BT-549 breast 82.7% | MDA-MB-435 melanoma 40.3% | SW-620 colon 78.3% | MCF7 breast 40.2% | HCT-116 colon 39.3% | HCC-2998 colon 72% | KM12 colon 18.8%

Nc1ccccc1C#C/C=C\C#Cc1cccc(O)c1
inactive: SR leukemia 13% | RPMI-8226 leukemia 34% | OVCAR-8 ovarian 84.9% | OVCAR-5 ovarian 62.6% | OVCAR-4 ovarian 45% | SK-OV-3 ovarian 74.4% | HS 578T breast 64.3% | NCI/ADR-RES ovarian 31.8% | T-47D breast 55.2% | BT-549 breast 44.8% | SW-620 colon 32.4% | MCF7 breast 35.9% | HCT-116 colon 42.3% | HCC-2998 colon 41.3% | KM12 colon 27.9%
active: IGROV1 ovarian -19.5% | MDA-MB-435 melanoma 6.89%

COc1cc(C(=O)CCCl)ccc1O
inactive: SR leukemia 96.9% | RPMI-8226 leukemia 92% | OVCAR-8 ovarian 102% | OVCAR-5 ovarian 92.7% | OVCAR-4 ovarian 98.8% | SK-OV-3 ovarian 111% | IGROV1 ovarian 104% | HS 578T breast 101% | NCI/ADR-RES ovarian 94.6% | T-47D breast 94.7% | BT-549 breast 112% | MDA-MB-435 melanoma 103% | SW-620 colon 103% | MCF7 breast 80.2% | HCT-116 colon 100% | HCC-2998 colon 103% | KM12 colon 97.1%
